Data reported in PubChem BioAssay AID1159580 (chemical genetic matrix, 2015).
The whole screen tested about 5,500 compounds, of which about 2,000 (36%) were called active. Not shown: some 18% with an inconclusive outcome. Cut-off read from the data, not from the text of the source: active = normalized growth mostly below about 0.91 (no sharp cut-off); inconclusive = no clear call, values can overlap the other calls; inactive = mostly above about 0.92. The list shows a part of the results.

Assay: chemical genetic growth profiling, strain panel (AID 1159580);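 note: tested at 20 µM; growth read once vehicle control cultures reached saturation at 30 °C; 1 = growth at the plate median or of vehicle wells; lower values mean less growth of the strain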
Conditions: S. cerevisiae deletion strains, growth OD
[1] = locus YAL040C, strain CLN3, active compounds read low
[2] = locus YCL061C, strain MRC1 (second series), active compounds read low
[3] = locus YDR150W, strain NUM1, active compounds read low
[4] = locus YER002W, strain NOP16, active compounds read low
[5] = locus YJR075W, strain HOC1, active compounds read low
[6] = locus YNL175C, strain NOP13, active compounds read low
[7] = locus YNL197C, strain WHI3, active compounds read low
[8] = locus YNL224C, strain SQS1, active compounds read low
[9] = locus YNL322C, strain KRE1, active compounds read low
[10] = locus YOR083W, strain WHI5 (second series), active compounds read low

Measured: normalized growth

O=C(O)CCC(=O)N1CCCC1C(=O)O (centres undefined)
inactive: [1] 1.03 | [2] 1 | [3] 0.998 | locus YDR363W, strain ESC2, active compounds read low 1.02 | [4] 1.01 | locus YGR078C, strain PAC10, active compounds read low 0.979 | [5] 1.03 | locus YMR263W, strain SAP30, active compounds read low 1.01 | locus YMR307W, strain GAS1, active compounds read low 0.972 | locus YNL128W, strain TEP1, active compounds read low 0.999 | locus YNL153C, strain GIM3, active compounds read low 1.24 | [6] 0.991 | [7] 0.993 | [8] 0.992 | [9] 1.02 | [10] 0.989

O=C(O)C1=CC(=C(c2ccc(O)c(C(=O)O)c2)c2ccc(O)c(C(=O)O)c2)C=CC1=O
inactive: locus YAL013W, strain DEP1, active compounds read low 0.976 | locus YAL021C, strain ccr4, active compounds read low 0.952 | locus YAL026C, strain drs2, active compounds read low 0.983 | locus YAL030W, strain snc1, active compounds read low 0.986 | [1] 1.02 | locus YBL061C, strain skt5, active compounds read low 0.963 | locus YBR009C, strain hhf1, active compounds read low 1 | locus YBR023C, strain chs3, active compounds read low 0.976 | locus YBR171W, strain sec66, active compounds read low 0.963 | locus YBR231C, strain swc5, active compounds read low 0.954 | locus YBR279W, strain paf1, active compounds read low 0.968 | locus YCL011C, strain gbp2, active compounds read low 0.974 | locus YCL016C, strain dcc1, active compounds read low 0.995 | [2] 0.98 | locus YCL061C, strain MRC1, active compounds read low 0.999 | locus YCL069W, strain vba3, active compounds read low 0.972 | locus YCR088W, strain abp1, active compounds read low 0.985 | locus YDL005C, strain med2, active compounds read low 0.966 | locus YDL040C, strain nat1, active compounds read low 0.987 | locus YDR001C, strain nth1, active compounds read low 0.992 | locus YDR069C, strain doa4, active compounds read low 0.917 | locus YDR137W, strain rgp1, active compounds read low 1.06 | [3] 0.97 | locus YDR159W, strain sac3, active compounds read low 1.03 | locus YDR195W, strain ref2 1 | locus YDR297W, strain sur2, active compounds read low 0.978 | locus YDR334W, strain swr1, active compounds read low 0.957 | locus YDR335W, strain msn5, active compounds read low 0.965 | locus YDR392W, strain spt3, active compounds read low 0.95 | locus YEL003W, strain gim4, active compounds read low 0.973 | locus YEL037C, strain rad23, active compounds read low 0.966 | locus YEL061C, strain CIN8 (second series), active compounds read low 0.979 | [4] 1.02 | locus YER015W, strain faa2, active compounds read low 0.952 | locus YER016W, strain bim1, active compounds read low 0.985 | locus YER111C, strain swi4, active compounds read low 0.961 | locus YER155C, strain BEM2 (second series), active compounds read low 0.953 | locus YFR010W, strain ubp6, active compounds read low 0.976 | locus YGL167C, strain pmr1, active compounds read low 0.97 | locus YGL173C, strain kem1, active compounds read low 0.984 | locus YGL227W, strain vid30, active compounds read low 0.988 | locus YGL240W, strain doc1, active compounds read low 0.985 | locus YGL253W, strain hxk2, active compounds read low 0.978 | locus YHR013C, strain ard1, active compounds read low 0.952 | locus YHR027C, strain rpn1, active compounds read low 0.98 | locus YHR030C, strain SLT2, active compounds read low 1.01 | locus YHR079C, strain IRE1, active compounds read low 1 | locus YHR142W, strain chs7, active compounds read low 0.946 | locus YJL092W, strain hpr5, active compounds read low 0.97 | locus YJL095W, strain BCK1 (second series), active compounds read low 0.963 | locus YJL095W, strain BCK1, active compounds read low 0.982 | locus YJL115W, strain asf1, active compounds read low 0.999 | locus YJL129C, strain trk1, active compounds read low 1.01 | locus YJL154C, strain vps35, active compounds read low 0.982 | locus YJL164C, strain tpk1, active compounds read low 0.969 | locus YJL166W, strain qcr8, active compounds read low 0.979 | locus YJL187C, strain SWE1, active compounds read low 0.969 | locus YJR066W, strain TOR1, active compounds read low 0.877 | [5] 0.974 | locus YKL160W, strain elf1, active compounds read low 0.976 | locus YKR026C, strain gcn3, active compounds read low 0.989 | locus YKR091W, strain srl3, active compounds read low 0.981 | locus YLL001W, strain dnm1, active compounds read low 0.998 | locus YLL026W, active compounds read low 0.985 | locus YLL041C, strain sdh2, active compounds read low 0.981 | locus YLR027C, strain aat2, active compounds read low 0.981 | locus YLR113W, strain HOG1, active compounds read low 1.05 | locus YLR221C, strain rsa3, active compounds read low 0.983 | locus YLR258W, strain gsy2, active compounds read low 0.967 | locus YLR262C, strain YPT6 (second series), active compounds read low 0.973 | locus YLR320W, strain mms22, active compounds read low 0.985 | locus YLR342W, strain FKS1, active compounds read low 0.978 | locus YLR357W, strain rsc2, active compounds read low 0.857 | locus YLR370C, strain arc18, active compounds read low 0.98 | locus YLR384C, strain iki3, active compounds read low 0.957 | locus YML120C, strain ndi1, active compounds read low 0.978 | locus YMR125W, strain sto1, active compounds read low 0.958 | locus YMR129W, active compounds read low 0.989 | locus YMR205C, strain PFK2, active compounds read low 1.01 | locus YMR231W, strain pep5, active compounds read low 0.946 | locus YNL071W, strain lat1, active compounds read low 0.974 | [6] 1 | locus YNL183C, strain NPR1, active compounds read low 0.913 | [7] 1 | locus YNL209W, strain ssb2, active compounds read low 0.952 | [8] 1.03 | locus YNL248C, strain rpa49, active compounds read low 0.999 | locus YNL322C, strain KRE1 (second series), active compounds read low 0.999 | [9] 0.93 | locus YNR049C, strain mso1, active compounds read low 0.992 | locus YOR001W, strain rrp6, active compounds read low 0.959 | locus YOR070C, strain gyp1, active compounds read low 0.995 | locus YOR080W, strain dia2, active compounds read low 0.988 | [10] 0.999 | locus YOR083W, strain WHI5, active compounds read low 0.97 | locus YOR231W, strain MKK1, active compounds read low 1.01 | locus YOR265W, strain rbl2, active compounds read low 0.99 | locus YOR270C, strain vph1, active compounds read low 0.942 | locus YOR290C, strain snf2, active compounds read low 0.966 | locus YPL055C, strain LGE1, active compounds read low 0.961 | locus YPL078C, strain atp4, active compounds read low 0.982 | locus YPL106C, strain sse1, active compounds read low 0.915 | locus YPL240C, strain hsp82, active compounds read low 0.973 | locus YPL256C, strain CLN2, active compounds read low 1.06
active: locus YGR229C, strain SMI1, active compounds read low 0.823 | locus YMR058W, strain fet3, active compounds read low 0.714 | locus YOR106W, strain vam3, active compounds read low 0.836 | locus YPL051W, strain arl3, active compounds read low 0.907
